Experimental data taken from PubChem BioAssay (NCI).
The panel holds about 79,000 compounds, 15% with a hit somewhere; the sample as a whole holds those more often. Values without a mark were called inactive. The source made the active and inactive calls. Rule as the data show it: active = growth inhibition above about 70%; inactive = the rest.

Assay: NCI Yeast Anticancer Drug Screen. Data for the mlh1 rad18 strain (AID 175)
Conditions: S. cerevisiae mlh1 rad18 strain growth inhibition; at 50.0 µM; stronger effect = higher value
Procedure, shortened: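 A repair-deficient yeast strain is exposed to test compound, and growth is scored relative to vehicle-treated controls.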

Row | Compound | growth inhibition
1 | CCOC(=O)c1cc2cc([N+](=O)[O-])ccc2[nH]1 | 16.4%
2 | Cc1cc(NS(=O)(=O)c2ccc(NC(=O)c3cccn4c(=O)c5ccccc5nc34)cc2)no1 | -8.8%
3 | CN(C)/C=C(/N=C(C#N)C#N)C1OCCO1 | -1.7%
4 | Cc1cccc(C2=NC(=C3CCCCC3)C(=O)O2)c1 | 20.9%
5 | C1CCC(C(CCCCC(C2CCCCC2)C2CCCCC2)C2CCCCC2)CC1 | -2.6%
6 | COC(=O)c1ccc(CSc2ccc(N)cc2)cc1 | 68.5%
7 | O=C(OC1CCCC1)C1(O)CCCCC1 | -16.2%
8 | c1ccc(C(c2ccccc2)c2cc(-c3cc(C(c4ccccc4)c4ccccc4)[nH]n3)n[nH]2)cc1 | 6.25%
9 | Cn1c(N)c(-n2[nH]c(=O)n(-c3ccccc3)c2=O)c(=O)n(C)c1=O | 18.1%
10 | CCN(CC)CCN(C(=Nc1ccccc1)N1CCCCC1)c1ccccc1 | 19.4%
11 | CCOC(=O)c1c(C(F)(F)F)oc2c1ccc1nc3nonc3nc12 | 35%
12 | Cc1ccc(NC(=O)C(=O)CC(=O)c2c(C)n([O-])c3ccccc3[n+]2=O)cc1C | 11.9%
13 | O=C1Nc2cc([N+](=O)[O-])c(Br)cc2C1=O | 12.1%
14 | [O]=[W](=[O])([OH])[OH] | -17.5%
15 | O=C1c2ccccc2NC(c2cc(Cl)cc(Cl)c2O)N1CCc1ccccn1 (stereo not given) | -11.9%
16 | COC(=O)c1cc(-c2cccc3ccccc23)[nH]c(=O)c1C#N | 21.9%
17 | CN1CCN(C2CCCc3ccccc3C2O)CC1 (stereo not given) | 0.2%
18 | NCCCn1[nH]c(=O)c2ncccc2c1=O | -18.7%
19 | CCCC1OC(c2ccccc2)OCC1CC (stereo not given) | 9.05%
20 | Cc1ccccc1C(=O)NNC(=O)c1cccc2ccccc12 | 6.95%

Row | Compound | growth inhibition
21 | Cc1cc(-n2cnc3c(Cl)ncnc32)ccc1N | -9.1%
22 | COc1cc2c(cc1OC)C(c1ccccc1)OCC2 (stereo not given) | -2.05%
23 | O=C(Nc1cccc2ccccc12)c1ccc(Cl)c(Cl)c1 | 72.3% (active)
24 | O=C([O-])c1ccc2c(c1)-c1nc-2nc2[n-]c(nc3nc(nc4[n-]c(n1)c1ccc(C(=O)[O-])cc41)-c1cc(C(=O)[O-])ccc1-3)c1ccc(C(=O)[O-])cc21.[Fe+2] | -1.75%
25 | COc1ccc(-n2c(=O)c(N=Nc3ccccc3)c(O)n(-c3ccccc3OC)c2=S)cc1 | 15.3%
26 | COc1ccc2c(c1)CCC1C(=O)NN=C21 (stereo not given) | -8%
27 | CC(=Nc1ccc(Cl)c(Cl)c1)c1ccncc1 | -35.1%
28 | CCOC(=O)CCNc1nc(N)nc(C)c1NC=O | 16.9%
29 | Brc1ccc2oc3ccccc3c2c1 | 24.8%
30 | C/C(N=NC(=S)N1CCCC1)=C1\C=CC=CN1O | 22.9%
31 | NC(=O)CS | -22.1%
32 | CCC(=O)C12CCCC1=NC(=N)N=C2C1=NC(=N)N=C2CCCC21C(=O)CC (stereo not given) | 5.2%
33 | COc1ccc([N+](=O)[O-])c2c(C)cc(=O)[nH]c12 | 35.7%
34 | CCC(c1ccc(Cl)cc1)N(CC)c1ccccn1 (stereo not given) | -30.2%
35 | COc1ccc(/C=C2/SC(=Nc3ccccc3)N(NC(=O)Cc3ccccc3)C2=O)c(OC)c1 | 1.9%
36 | CCOC(=O)c1n[nH]c(C)c1C/C(=N/O)c1ccccc1 | -35.9%
37 | CC(=O)N1OCCc2ccccc21 | -1.45%
38 | C(#CC(Sc1ccccc1)=C(Sc1ccccc1)Sc1ccccc1)Sc1ccccc1 | -6.25%
39 | O=C1C(Cl)=C(N(C(=O)c2ccccc2)C(=O)c2ccccc2)C(=O)c2ccccc21 | -51.6%
40 | O=NN(CCCl)C(=O)NC1CCC(C(=O)O)CC1 (stereo not given) | 2.4%
